A number with no mark means an inactive call.
Legend:
Test in all cases: log2 ratio of Biotin-Ahx-Ub-VS probe labelling (fragment/DMSO); higher = less target engagement (more negative = stronger competition), active = hit call of the paper (q ≤ 0.05, log2 ratio ≤ -1)
Conditions in all cases: compound concentration: 200 uM; treatment time: 3 h
[1] = molecular target: T1, USP19 (UniProt O94966)
T1 sequence (whole entry): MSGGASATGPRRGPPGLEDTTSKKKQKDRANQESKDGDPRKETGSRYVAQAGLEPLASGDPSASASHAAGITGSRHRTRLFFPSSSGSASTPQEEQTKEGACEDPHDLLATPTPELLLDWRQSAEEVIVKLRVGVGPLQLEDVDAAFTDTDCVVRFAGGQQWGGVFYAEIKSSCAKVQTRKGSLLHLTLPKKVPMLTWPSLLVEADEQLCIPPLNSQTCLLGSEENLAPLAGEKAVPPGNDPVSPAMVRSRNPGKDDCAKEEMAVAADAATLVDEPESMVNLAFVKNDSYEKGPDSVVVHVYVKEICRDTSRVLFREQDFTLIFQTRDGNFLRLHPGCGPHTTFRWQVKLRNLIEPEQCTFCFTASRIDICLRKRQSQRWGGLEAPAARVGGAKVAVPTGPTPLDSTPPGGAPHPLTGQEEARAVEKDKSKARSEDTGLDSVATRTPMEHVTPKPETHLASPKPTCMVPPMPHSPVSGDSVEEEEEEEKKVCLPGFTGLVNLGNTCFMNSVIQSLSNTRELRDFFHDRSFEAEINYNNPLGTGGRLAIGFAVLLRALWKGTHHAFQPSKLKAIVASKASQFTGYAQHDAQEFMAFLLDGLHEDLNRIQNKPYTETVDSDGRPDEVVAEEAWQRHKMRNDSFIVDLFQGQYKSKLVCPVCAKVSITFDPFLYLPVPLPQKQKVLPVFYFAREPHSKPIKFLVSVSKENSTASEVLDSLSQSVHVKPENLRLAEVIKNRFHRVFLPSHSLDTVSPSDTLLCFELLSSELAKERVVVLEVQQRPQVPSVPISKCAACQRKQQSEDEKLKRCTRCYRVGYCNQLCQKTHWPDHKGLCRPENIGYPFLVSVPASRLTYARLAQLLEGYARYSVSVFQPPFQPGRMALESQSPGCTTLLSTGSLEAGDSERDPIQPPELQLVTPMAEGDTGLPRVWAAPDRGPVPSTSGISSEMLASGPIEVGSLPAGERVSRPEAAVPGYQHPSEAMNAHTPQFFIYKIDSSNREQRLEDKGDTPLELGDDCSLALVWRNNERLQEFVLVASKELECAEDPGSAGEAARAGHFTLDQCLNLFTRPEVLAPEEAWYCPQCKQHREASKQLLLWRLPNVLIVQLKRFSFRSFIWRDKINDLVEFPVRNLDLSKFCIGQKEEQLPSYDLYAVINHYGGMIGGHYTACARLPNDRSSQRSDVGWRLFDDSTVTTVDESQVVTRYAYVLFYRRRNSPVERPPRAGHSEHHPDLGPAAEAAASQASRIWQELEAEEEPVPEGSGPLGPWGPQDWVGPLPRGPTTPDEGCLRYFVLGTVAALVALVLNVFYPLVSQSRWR
In short: (§1)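 Labelled DUBs were enriched with NeutrAvidin, digested with LysC and trypsin, and run by diaPASEF LC-MS/MS. The labelling used Biotin-Ahx-Ub-VS at 0.5 µM final for 1 h on HEK293T lysate (495 µg per sample) previously treated in triplicate with fragment at 200 µM or vehicle for 3 h. Values are average log2 fragment/vehicle ratios by unpaired t-test on global-median-normalised Spectronaut quantities of proteins with ≥2 unique peptides.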

[2] = molecular target: T2, USP22 (UniProt Q9UPT9)
T2 sequence (whole entry): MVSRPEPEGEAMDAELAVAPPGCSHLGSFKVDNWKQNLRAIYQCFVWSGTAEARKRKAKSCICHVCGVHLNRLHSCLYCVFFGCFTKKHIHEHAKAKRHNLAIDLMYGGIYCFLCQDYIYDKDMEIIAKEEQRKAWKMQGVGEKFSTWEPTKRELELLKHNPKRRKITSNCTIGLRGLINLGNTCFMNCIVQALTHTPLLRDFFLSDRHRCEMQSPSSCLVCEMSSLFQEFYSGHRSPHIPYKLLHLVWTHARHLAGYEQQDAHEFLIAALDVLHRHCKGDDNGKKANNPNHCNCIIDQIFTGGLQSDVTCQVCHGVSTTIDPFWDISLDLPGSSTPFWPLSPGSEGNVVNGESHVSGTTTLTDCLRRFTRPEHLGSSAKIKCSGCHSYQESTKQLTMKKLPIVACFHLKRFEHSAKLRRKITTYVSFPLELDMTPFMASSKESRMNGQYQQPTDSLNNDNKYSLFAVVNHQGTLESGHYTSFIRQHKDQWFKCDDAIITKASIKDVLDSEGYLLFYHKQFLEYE
In short: as §1

[3] = molecular target: USP24 (UniProt Q9UPU5)
In short: as §1

[4] = molecular target: T3, USP25 (UniProt Q9UHP3)
T3 sequence (whole entry): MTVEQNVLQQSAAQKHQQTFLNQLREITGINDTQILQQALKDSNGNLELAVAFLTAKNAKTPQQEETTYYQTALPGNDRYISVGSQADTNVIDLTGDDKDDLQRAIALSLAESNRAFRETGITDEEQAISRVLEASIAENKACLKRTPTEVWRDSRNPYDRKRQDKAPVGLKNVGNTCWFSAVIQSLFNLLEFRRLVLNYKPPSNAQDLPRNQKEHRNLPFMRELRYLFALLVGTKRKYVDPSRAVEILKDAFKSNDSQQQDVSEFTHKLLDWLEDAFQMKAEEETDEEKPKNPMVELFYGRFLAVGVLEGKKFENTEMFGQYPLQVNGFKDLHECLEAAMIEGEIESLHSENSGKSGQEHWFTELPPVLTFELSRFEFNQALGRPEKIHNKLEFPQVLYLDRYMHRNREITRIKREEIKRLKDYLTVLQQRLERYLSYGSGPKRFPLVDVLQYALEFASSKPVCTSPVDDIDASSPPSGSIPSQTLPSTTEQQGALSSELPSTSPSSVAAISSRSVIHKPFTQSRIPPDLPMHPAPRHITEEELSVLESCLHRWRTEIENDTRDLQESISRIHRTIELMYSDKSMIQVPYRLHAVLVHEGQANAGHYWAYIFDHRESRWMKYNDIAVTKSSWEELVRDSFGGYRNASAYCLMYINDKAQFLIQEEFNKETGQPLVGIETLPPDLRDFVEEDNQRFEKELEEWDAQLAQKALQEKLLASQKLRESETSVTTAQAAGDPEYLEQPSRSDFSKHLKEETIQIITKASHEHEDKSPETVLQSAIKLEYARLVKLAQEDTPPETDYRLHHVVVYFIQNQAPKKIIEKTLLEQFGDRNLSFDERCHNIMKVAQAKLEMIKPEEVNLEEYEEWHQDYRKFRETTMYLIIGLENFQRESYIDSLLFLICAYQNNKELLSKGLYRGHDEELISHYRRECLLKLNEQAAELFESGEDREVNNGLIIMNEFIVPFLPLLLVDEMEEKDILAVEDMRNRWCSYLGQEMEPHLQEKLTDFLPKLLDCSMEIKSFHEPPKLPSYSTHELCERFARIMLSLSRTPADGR
In short: as §1

[5] = molecular target: T4, USP28 (UniProt Q96RU2)
T4 sequence (whole entry): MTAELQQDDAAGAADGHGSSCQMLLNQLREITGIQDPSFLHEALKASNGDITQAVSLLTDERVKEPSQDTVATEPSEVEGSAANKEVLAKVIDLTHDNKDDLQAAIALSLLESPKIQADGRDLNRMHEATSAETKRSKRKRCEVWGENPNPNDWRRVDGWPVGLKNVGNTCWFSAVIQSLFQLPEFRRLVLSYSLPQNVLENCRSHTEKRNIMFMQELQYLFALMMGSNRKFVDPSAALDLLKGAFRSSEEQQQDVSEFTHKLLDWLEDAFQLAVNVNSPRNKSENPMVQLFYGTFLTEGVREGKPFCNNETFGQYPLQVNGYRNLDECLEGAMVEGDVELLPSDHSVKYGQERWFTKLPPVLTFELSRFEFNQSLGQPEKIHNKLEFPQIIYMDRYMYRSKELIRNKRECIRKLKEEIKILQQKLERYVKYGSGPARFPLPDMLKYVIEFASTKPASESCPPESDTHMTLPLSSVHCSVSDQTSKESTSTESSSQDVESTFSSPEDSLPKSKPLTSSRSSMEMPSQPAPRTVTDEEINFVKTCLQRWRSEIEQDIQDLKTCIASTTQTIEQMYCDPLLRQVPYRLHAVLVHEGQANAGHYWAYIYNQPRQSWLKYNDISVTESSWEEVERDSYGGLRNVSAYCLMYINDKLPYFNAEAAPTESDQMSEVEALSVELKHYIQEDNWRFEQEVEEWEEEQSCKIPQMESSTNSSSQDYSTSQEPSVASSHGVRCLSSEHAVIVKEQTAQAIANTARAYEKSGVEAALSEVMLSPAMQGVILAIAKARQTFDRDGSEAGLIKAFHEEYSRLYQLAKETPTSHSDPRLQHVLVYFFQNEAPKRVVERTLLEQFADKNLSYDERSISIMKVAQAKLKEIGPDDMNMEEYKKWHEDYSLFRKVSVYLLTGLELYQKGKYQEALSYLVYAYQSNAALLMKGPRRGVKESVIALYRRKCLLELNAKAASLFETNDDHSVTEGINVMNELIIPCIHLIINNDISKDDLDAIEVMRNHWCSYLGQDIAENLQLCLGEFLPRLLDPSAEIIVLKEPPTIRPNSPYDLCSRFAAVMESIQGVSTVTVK
In short: as §1

Sequence of USP24 (Q9UPU5 whole entry): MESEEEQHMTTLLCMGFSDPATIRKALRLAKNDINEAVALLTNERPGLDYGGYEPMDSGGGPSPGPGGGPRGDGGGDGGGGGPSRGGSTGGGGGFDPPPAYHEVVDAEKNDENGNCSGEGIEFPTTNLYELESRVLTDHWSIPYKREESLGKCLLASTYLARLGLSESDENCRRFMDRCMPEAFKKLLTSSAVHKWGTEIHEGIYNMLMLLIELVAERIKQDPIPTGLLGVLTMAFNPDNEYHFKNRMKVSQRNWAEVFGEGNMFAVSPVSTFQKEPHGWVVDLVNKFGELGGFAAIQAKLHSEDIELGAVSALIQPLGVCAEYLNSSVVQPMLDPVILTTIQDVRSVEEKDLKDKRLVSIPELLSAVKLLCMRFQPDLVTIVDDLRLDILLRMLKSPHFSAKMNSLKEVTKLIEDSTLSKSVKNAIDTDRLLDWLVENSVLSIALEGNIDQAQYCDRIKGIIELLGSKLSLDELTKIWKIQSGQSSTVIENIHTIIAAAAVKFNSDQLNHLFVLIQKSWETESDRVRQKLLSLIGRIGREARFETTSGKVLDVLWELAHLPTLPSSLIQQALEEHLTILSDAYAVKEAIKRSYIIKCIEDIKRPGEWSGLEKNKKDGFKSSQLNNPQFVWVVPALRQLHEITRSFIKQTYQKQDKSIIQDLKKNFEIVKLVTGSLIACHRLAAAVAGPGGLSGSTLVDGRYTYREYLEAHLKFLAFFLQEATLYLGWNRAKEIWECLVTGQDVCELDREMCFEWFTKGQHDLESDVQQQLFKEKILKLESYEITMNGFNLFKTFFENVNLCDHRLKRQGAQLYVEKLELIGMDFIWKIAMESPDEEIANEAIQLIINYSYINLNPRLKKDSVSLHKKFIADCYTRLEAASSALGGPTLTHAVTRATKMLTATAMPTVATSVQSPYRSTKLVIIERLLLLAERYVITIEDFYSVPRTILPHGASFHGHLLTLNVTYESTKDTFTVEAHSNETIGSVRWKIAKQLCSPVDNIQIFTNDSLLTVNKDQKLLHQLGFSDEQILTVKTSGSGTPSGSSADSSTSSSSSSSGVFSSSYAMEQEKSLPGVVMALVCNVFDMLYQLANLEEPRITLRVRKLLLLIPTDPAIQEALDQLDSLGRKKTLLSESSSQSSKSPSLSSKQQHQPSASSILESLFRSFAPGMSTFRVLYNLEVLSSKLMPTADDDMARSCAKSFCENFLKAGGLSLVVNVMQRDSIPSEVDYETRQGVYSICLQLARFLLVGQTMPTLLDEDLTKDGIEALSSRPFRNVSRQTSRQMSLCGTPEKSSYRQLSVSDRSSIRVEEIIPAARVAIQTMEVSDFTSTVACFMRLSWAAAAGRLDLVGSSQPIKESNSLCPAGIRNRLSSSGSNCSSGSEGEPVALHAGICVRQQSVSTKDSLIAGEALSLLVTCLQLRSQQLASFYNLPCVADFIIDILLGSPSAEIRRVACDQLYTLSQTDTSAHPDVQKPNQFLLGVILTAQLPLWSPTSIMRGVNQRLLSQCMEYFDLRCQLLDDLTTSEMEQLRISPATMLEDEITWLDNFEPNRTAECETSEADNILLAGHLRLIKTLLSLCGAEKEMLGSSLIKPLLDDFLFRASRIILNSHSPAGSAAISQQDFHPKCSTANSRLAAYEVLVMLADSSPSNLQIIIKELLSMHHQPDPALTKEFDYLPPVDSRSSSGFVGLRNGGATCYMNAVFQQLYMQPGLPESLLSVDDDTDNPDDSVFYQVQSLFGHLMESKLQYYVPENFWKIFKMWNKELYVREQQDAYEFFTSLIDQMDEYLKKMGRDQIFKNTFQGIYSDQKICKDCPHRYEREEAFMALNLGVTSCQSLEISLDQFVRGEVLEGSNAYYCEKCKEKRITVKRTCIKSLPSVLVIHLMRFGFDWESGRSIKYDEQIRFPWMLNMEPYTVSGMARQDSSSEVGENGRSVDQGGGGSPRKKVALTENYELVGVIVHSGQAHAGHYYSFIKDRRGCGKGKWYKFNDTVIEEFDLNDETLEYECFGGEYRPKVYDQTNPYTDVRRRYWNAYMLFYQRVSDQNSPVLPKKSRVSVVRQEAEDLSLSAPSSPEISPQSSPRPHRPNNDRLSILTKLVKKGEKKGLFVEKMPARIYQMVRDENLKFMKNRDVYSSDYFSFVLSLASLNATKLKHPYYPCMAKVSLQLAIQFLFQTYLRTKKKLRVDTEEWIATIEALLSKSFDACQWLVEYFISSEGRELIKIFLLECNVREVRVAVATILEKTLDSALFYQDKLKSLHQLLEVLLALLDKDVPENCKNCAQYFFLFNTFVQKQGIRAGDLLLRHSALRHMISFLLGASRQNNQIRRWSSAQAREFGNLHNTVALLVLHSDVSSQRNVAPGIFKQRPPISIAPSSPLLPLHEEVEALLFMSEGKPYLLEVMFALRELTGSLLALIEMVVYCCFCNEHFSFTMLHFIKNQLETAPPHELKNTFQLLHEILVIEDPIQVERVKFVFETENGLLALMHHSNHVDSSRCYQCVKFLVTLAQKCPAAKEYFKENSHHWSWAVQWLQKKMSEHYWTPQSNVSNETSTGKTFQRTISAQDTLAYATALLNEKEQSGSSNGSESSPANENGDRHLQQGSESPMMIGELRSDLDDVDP

SMILES: O=C(CCl)Nc1ccc(N2CCCC2=O)cc1
- log2 ratio of Biotin-Ahx-Ub-VS probe labelling [1]: -0.0288
- log2 ratio of Biotin-Ahx-Ub-VS probe labelling [2]: 0.36
- log2 ratio of Biotin-Ahx-Ub-VS probe labelling [3]: -0.284
- log2 ratio of Biotin-Ahx-Ub-VS probe labelling [4]: -1.8 (active)
- log2 ratio of Biotin-Ahx-Ub-VS probe labelling [5]: -1.25 (active)

Source: the supplement of paper PMC11732987, “Enantioselective OTUD7B fragment discovery through chemoproteomics screening and high-throughput optimisation” (Communications Chemistry, 2025)
